Assay results as given in the supplement of paper PMC6555819.

How the values were obtained:
Assay in all cases: PBM binding z-score (relative to random genomic background probes); higher = stronger binding; sequences stand for … in GC…GCGATTGACAGCGTAGAATGAAGG
[1] = system: FXR:RXRa (NR concentration 270 nM, RXRa partner concentration 90 nM)
How it was run: (§1)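 For binding z-scores, the reference was random background probes on custom Agilent 4×180K protein-binding microarrays. These arrays were incubated 1 h with ligand-free nuclear receptor dimers in PBS pH 7.4, 2% milk, 0.02% Triton X-100, 1 mM DTT, 0.2 mg/mL BSA and 0.4 mg/ml salmon testes DNA. Fluorescence was scanned after antibody detection of each partner (one per run) and regression-normalized.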

[2] = system: LXRa:RXRa (NR concentration 270 nM, RXRa partner concentration 90 nM)
How it was run: as §1

[3] = system: LXRa homodimer (NR concentration 270 nM)
How it was run: as §1

[4] = system: LXRb:RXRa (NR concentration 270 nM, RXRa partner concentration 90 nM)
How it was run: as §1

[5] = system: LXRb homodimer (NR concentration 270 nM)
How it was run: as §1

[6] = system: PPARa:RXRa (NR concentration 270 nM, RXRa partner concentration 90 nM)
How it was run: as §1

[7] = system: PPARg:RXRa (NR concentration 180 nM, RXRa partner concentration 90 nM)
How it was run: as §1

[8] = system: PPARg:RXRa 270nM:90nM, anti-RXR (NR concentration 270 nM, RXRa partner concentration 90 nM)
How it was run: as §1

[9] = system: PPARg:RXRa 30nM:10nM, anti-RXR (NR concentration 30 nM, RXRa partner concentration 10 nM)
How it was run: as §1

[10] = system: PPARg:RXRa 90nM:30nM, anti-RXR (NR concentration 90 nM, RXRa partner concentration 30 nM)
How it was run: as §1

Sequence	PBM binding z-score [1]	PBM binding z-score [2]	PBM binding z-score [3]	PBM binding z-score [4]	PBM binding z-score [5]	PBM binding z-score [6]	PBM binding z-score [7]	PBM binding z-score [8]	PBM binding z-score [9]	PBM binding z-score [10]
TAGTCTAGGTCATGCGGGCCAGTATAGTGTCGGC	4.02	3.48	1.36	1.76	1.87	3.92	4.97	4.56	1.78	3.81
AGAATGTGGTTAAGATCAGGGAAACAGAATACAT	0.33	-0.14	0.153	0.27	0.174	0.172	0.496	0.291	0.299	-0.247
CCTCGGAGGACAGAAGGTCAGACCTGTCCGCTTT	1.44	1.56	0.0539	1.3	-0.489	1.9	0.19	0.86	-0.764	0.0778
ACAGACAGGTGATGAAGGTCACTCAGGCTATCAT	1.77	2.17	0.813	1.96	0.00655	2.75	1.62	1.8	0.565	1.21
CCTACTGGGCCAAGGTCAGTGATCAGTCAAAGCA	0.749	0.797	0.0206	0.924	-0.982	2.46	2.73	3.3	0.671	2.45
CCGACTGGGGCTTAAGGTTACCATAAGCCAGCCC	0.202	1.84	-0.512	0.703	-1.22	0.992	0.91	1.99	-0.108	1.29
CCTTGCAGGCCAATCTGGGTCACTCAAGGCTTGA	0.555	1.37	-0.554	1.1	-0.539	3.31	2.29	2.35	-0.0639	1.2
CCTACTGGGCCATCAGGTCATTGAGATCAACGTT	1.65	1.44	1.22	1.45	-0.336	2.93	3.04	3.58	1.41	3.12
AACGAAAGGTCGAGGTGAGTATAGAGAAAGGGAA	4.3	3.7	-0.0292	2.86	0.0857	4.71	3.34	3.82	1.16	2.59
AGTCAAAGTTCGGGACGAGGTAACGTAAAGCACG	0.65	0.402	-0.198	0.242	-0.3	1.08	1.85	2.33	0.491	1.33
CGAACGAGGGCGTGAGTTGATAGCAAATGCCGAT	-0.128	-0.241	-0.781	-0.468	-0.878	0.0145	0.401	0.0824	-0.205	-0.084
GCGACTGGGGCATCAGCAGGTTATCATAACTTAA	-0.342	-0.258	-0.199	0.87	-0.615	1.38	0.968	0.916	-0.378	0.369
ATATGTAGGTTATCGGGTCATTCGGTTTGCGCAT	3.2	3.11	1.78	2.85	1.02	4.68	6.96	5.9	3.48	6.13
CATCCTAGGTCAGGGCCAGTATAGGAGGAACGTT	2.24	2.03	0.118	1.17	-0.0238	2.75	1.89	2.19	0.615	1.34
CGTCCAACGTCAAAGGTCAGTGAAGAGATGACGG	2.97	3.2	0.576	2.94	0.0829	4.04	3.28	4.92	2.64	4.72
TCTAGTTGGTCACGGAGGTGACACACGACGGGTA	1.04	0.805	-0.0469	0.335	0.00515	1.43	1.64	1.98	2.83	2.24
TCATATAGGTATTACAGGTGAAAGTCGGCATCTA	1.47	2.05	1.08	1.34	0.496	1.67	1.1	2.38	4.15	3.27
GCTCGGAGGACAAGCTCAGAGCTTTGTCCGTAGA	-0.583	-0.885	-0.935	-0.784	-0.639	-0.425	-1.69	-1.3	-1.5	-1.33
CAAACTAGGTCAAGAGGTCAAAATCCGCTTCCCG	6.73	6.04	5.14	5.6	1.75	6.65	9.69	8.11	7.03	8.2
AGTCTAAGTTCATCTAGGTAACGTAAGATATGCT	4.07	4.07	1.92	2.09	0.539	3.17	1.72	2.24	0.691	1.31
CCTAGCAGGCTAATCTGGGTCACTCAAGGCTTGA	0.577	3.74	0.0725	1.2	-0.635	3.14	2.13	2.31	0.292	1.49
TCTCGTAGGACACGAAAGGTCAGAGCTCGACATC	3.08	3.85	2.58	3.39	0.134	3.58	1.24	2.98	2.7	2.81
TCTAGTAGATCAAAGGTTAAGAAAGCCGAAGCCT	1.56	2.07	0.141	1.98	-0.538	4.8	8.6	8.24	8.54	8.99
GGAACGAGGGCAAAGCTGATAGCATCTGTCGACG	0.392	0.366	-0.605	-0.126	-0.711	1.68	1.5	1.78	0.251	1.17
